This passage reports binding signal results from article PMC7862700, “An all-to-all approach to the identification of sequence-specific readers for epigenetic DNA modifications on cytosine”.

Common to all, as to assay: DAPPL (digital affinity profiling via proximity ligation, sequencing); 10 mM Tris-HCl pH 7.5, 50 mM NaCl, 1 mM DTT, 4% glycerol, room temperature, 30 min; GST-TFs on glutathione beads, 16-mer random dsDNA library, 0.1% formaldehyde crosslink after washing; high values mean tight binding
Holding throughout (details): protein: recombinant; tags: N-terminal GST; dsDNA, one strand shown

Assay [1] has as its target T1, ERF (Homo sapiens, UniProt P50548 1-548).
T1 sequence: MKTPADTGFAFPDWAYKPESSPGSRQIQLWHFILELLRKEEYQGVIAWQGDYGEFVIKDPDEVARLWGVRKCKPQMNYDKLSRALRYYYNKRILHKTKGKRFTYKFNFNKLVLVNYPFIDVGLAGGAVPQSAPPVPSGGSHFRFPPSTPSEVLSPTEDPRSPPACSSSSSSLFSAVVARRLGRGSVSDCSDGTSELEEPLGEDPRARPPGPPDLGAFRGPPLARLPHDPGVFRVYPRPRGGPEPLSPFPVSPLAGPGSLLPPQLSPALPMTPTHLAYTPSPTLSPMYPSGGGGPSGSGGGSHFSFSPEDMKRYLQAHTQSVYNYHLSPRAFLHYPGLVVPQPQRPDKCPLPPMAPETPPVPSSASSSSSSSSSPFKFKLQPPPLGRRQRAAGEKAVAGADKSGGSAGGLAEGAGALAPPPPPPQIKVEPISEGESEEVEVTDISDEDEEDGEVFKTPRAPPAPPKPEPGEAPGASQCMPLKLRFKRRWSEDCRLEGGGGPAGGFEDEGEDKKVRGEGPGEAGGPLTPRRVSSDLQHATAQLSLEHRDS
An outline of the steps: (§1)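 Binding signal is defined as a hexamer's read frequency for one factor over its frequency for the tag-only sample. To obtain reads, GST-fused human transcription factors were expressed in yeast, captured on glutathione beads, barcoded with DNA and pooled with that sample. Pools met 200 nmole of a 16-mer random double-stranded DNA library in Tris/NaCl/DTT/glycerol buffer for 30 min at room temperature before washing, 0.1% formaldehyde crosslinking, proximity ligation (BsaI/T4 ligase, 1 h, 37 °C), PCR and Illumina NextSeq500 sequencing.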

The target of assay [2] is T2, ETV3L (Homo sapiens, UniProt Q6ZN32 1-361).
T2 sequence: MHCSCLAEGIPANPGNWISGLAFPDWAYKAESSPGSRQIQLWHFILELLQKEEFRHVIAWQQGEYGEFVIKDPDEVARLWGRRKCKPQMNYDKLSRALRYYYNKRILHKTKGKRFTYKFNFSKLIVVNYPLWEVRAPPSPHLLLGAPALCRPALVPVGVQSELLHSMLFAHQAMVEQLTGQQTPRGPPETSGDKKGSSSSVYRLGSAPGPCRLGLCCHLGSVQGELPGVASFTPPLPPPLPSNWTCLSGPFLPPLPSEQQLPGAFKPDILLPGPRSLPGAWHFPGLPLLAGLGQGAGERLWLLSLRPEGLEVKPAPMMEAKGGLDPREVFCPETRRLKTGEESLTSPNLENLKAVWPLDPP
The procedure, abridged:
as §1

For assay [3], the target named is T3, ETS2 (Homo sapiens, UniProt P15036 1-469).
T3 sequence: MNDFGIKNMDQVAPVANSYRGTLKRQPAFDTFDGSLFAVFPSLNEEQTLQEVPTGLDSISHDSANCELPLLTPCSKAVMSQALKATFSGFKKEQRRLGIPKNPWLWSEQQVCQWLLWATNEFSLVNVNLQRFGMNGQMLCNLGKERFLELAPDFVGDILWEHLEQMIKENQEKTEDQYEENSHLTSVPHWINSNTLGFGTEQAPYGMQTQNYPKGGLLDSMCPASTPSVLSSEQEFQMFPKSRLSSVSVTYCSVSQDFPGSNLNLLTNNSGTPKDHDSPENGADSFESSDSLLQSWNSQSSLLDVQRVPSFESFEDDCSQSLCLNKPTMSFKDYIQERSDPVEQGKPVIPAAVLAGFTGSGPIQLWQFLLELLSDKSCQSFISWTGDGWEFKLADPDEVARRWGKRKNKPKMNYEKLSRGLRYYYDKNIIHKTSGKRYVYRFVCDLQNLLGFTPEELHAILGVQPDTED
The procedure, abridged: as §1

Assay [4] addresses T4, SPDEF (Homo sapiens, UniProt O95238 1-335).
T4 sequence: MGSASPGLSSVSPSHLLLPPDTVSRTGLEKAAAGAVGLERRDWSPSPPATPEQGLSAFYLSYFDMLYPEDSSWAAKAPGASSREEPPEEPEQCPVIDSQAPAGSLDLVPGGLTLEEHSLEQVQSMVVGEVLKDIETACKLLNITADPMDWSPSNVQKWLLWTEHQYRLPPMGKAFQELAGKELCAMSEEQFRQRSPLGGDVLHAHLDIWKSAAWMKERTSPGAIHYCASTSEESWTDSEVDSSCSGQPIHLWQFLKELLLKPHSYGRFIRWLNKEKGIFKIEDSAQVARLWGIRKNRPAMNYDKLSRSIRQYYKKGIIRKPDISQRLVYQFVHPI
The procedure, abridged: as §1

For assay [5], the target named is T5, ETV7 (Homo sapiens, UniProt Q9Y603 1-341).
T5 sequence: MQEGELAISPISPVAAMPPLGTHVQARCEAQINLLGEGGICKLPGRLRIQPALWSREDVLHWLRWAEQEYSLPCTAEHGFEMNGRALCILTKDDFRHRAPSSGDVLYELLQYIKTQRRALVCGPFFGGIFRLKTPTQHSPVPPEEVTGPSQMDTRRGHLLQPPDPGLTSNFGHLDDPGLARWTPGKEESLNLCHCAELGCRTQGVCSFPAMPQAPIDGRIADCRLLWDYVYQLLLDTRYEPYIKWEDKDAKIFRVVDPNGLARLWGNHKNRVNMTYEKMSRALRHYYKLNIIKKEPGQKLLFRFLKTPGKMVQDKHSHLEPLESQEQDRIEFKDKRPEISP
An outline of the steps:
as §1

The target of assay [6] is T6, ELF5 (Homo sapiens, UniProt Q9UKW6-2 1-255).
T6 sequence: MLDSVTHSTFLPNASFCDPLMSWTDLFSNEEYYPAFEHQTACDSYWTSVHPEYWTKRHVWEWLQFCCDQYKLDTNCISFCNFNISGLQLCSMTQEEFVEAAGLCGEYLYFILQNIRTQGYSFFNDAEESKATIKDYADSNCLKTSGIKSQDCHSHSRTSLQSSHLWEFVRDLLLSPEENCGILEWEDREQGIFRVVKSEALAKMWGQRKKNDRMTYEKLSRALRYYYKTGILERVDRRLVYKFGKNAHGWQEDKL
The procedure, abridged:
as §1

Assay [7] concerns the target T7, ETV3 (Homo sapiens, UniProt P41162-2 1-143).
T7 sequence: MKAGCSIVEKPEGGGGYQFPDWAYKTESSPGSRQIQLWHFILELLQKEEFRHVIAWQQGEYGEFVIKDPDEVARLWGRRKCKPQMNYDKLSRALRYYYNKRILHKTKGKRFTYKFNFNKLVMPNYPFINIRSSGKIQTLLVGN
The procedure, abridged: as §1

For assay [8], the target named is ETV6 (Homo sapiens, UniProt P41212 1-452). The procedure, abridged: as §1
ETV6, sequence (P41212 whole entry): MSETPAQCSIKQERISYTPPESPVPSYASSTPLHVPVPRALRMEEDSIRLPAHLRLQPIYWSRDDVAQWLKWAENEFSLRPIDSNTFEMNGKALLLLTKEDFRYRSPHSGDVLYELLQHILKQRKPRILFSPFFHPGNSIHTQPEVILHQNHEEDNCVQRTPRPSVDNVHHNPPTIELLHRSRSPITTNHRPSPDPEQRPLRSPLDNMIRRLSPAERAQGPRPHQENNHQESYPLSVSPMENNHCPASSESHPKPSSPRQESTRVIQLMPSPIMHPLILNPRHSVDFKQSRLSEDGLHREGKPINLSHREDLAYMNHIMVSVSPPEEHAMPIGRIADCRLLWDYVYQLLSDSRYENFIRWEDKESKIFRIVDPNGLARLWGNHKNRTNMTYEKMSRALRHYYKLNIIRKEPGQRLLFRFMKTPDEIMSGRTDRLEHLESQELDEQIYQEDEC

CTTGCA: the binding signal in assay [1] is 1.39 fold enrichment (6-mer frequency, TF over GST control); in assay [2] it was 1.53 fold enrichment (6-mer frequency, TF over GST control); in assay [3], 1.33 fold enrichment (6-mer frequency, TF over GST control); in assay [4], 1.49 fold enrichment (6-mer frequency, TF over GST control); in assay [5], 1.28 fold enrichment (6-mer frequency, TF over GST control); in assay [6], 1.36 fold enrichment (6-mer frequency, TF over GST control). The binding signal in assay [7] is 1.45 fold enrichment (6-mer frequency, TF over GST control); in assay [8], 1.3 fold enrichment (6-mer frequency, TF over GST control).

On to TATTTC, for which the binding signal in assay [1] was 1.86 fold enrichment (6-mer frequency, TF over GST control); in assay [2], 2.06 fold enrichment (6-mer frequency, TF over GST control); in assay [3], 2.23 fold enrichment (6-mer frequency, TF over GST control); in assay [4] it was 2 fold enrichment (6-mer frequency, TF over GST control); in assay [5], 2.2 fold enrichment (6-mer frequency, TF over GST control); in assay [6], 2.66 fold enrichment (6-mer frequency, TF over GST control). Further, the binding signal is 2.23 fold enrichment (6-mer frequency, TF over GST control) in assay [7] and 2.54 fold enrichment (6-mer frequency, TF over GST control) in assay [8].

TCCTTA: the binding signal in assay [1] is 1.43 fold enrichment (6-mer frequency, TF over GST control); in assay [2] it was 1.7 fold enrichment (6-mer frequency, TF over GST control); in assay [3], 1.6 fold enrichment (6-mer frequency, TF over GST control); in assay [4], 1.75 fold enrichment (6-mer frequency, TF over GST control); in assay [5], 1.59 fold enrichment (6-mer frequency, TF over GST control); in assay [6], 2.6 fold enrichment (6-mer frequency, TF over GST control). The binding signal in assay [7] is 1.74 fold enrichment (6-mer frequency, TF over GST control); in assay [8] it was 1.63 fold enrichment (6-mer frequency, TF over GST control).

Take TGACAC: the binding signal in assay [1] was 1.3 fold enrichment (6-mer frequency, TF over GST control); in assay [2] it was 1.22 fold enrichment (6-mer frequency, TF over GST control); in assay [3], 1.24 fold enrichment (6-mer frequency, TF over GST control); in assay [4], 1.11 fold enrichment (6-mer frequency, TF over GST control); in assay [5] it was 1.28 fold enrichment (6-mer frequency, TF over GST control); in assay [6] it was 1.19 fold enrichment (6-mer frequency, TF over GST control). The binding signal is 1.21 fold enrichment (6-mer frequency, TF over GST control) in assay [7] and 1.19 fold enrichment (6-mer frequency, TF over GST control) in assay [8].

On to CTCGCC, for which the binding signal in assay [1] was 1.4 fold enrichment (6-mer frequency, TF over GST control); in assay [2] it was 1.2 fold enrichment (6-mer frequency, TF over GST control); in assay [3] it was 1.25 fold enrichment (6-mer frequency, TF over GST control); in assay [4], 1.07 fold enrichment (6-mer frequency, TF over GST control); in assay [5], 1.16 fold enrichment (6-mer frequency, TF over GST control); in assay [6] it was 1.26 fold enrichment (6-mer frequency, TF over GST control). Moreover, the binding signal in assay [7] is 1.2 fold enrichment (6-mer frequency, TF over GST control); in assay [8] it was 1.29 fold enrichment (6-mer frequency, TF over GST control).

Take ACTCAC: the binding signal in assay [1] is 1.25 fold enrichment (6-mer frequency, TF over GST control); in assay [2], 1.16 fold enrichment (6-mer frequency, TF over GST control); in assay [3], 1.28 fold enrichment (6-mer frequency, TF over GST control); in assay [4], 1.22 fold enrichment (6-mer frequency, TF over GST control); in assay [5] it was 1.2 fold enrichment (6-mer frequency, TF over GST control); in assay [6], 1.21 fold enrichment (6-mer frequency, TF over GST control). The binding signal in assay [7] is 1.15 fold enrichment (6-mer frequency, TF over GST control); in assay [8] it was 1.22 fold enrichment (6-mer frequency, TF over GST control).

In the case of CCACCC, the binding signal in assay [1] was 1.24 fold enrichment (6-mer frequency, TF over GST control); in assay [2], 1.37 fold enrichment (6-mer frequency, TF over GST control); in assay [3], 1.18 fold enrichment (6-mer frequency, TF over GST control); in assay [4], 1.22 fold enrichment (6-mer frequency, TF over GST control); in assay [5], 1.09 fold enrichment (6-mer frequency, TF over GST control); in assay [6], 1.21 fold enrichment (6-mer frequency, TF over GST control). In addition, the binding signal in assay [7] is 1.28 fold enrichment (6-mer frequency, TF over GST control); in assay [8] it was 1.24 fold enrichment (6-mer frequency, TF over GST control).

As to CCTTTG, the binding signal is 1.24 fold enrichment (6-mer frequency, TF over GST control) in assay [1]; 1.32 fold enrichment (6-mer frequency, TF over GST control) in assay [2]; 1.32 fold enrichment (6-mer frequency, TF over GST control) in assay [3]; 1.22 fold enrichment (6-mer frequency, TF over GST control) in assay [4]; 1.33 fold enrichment (6-mer frequency, TF over GST control) in assay [5]; 1.31 fold enrichment (6-mer frequency, TF over GST control) in assay [6]. For the same sequence, the binding signal in assay [7] was 1.34 fold enrichment (6-mer frequency, TF over GST control); in assay [8], 1.17 fold enrichment (6-mer frequency, TF over GST control).
